# Screens deposited in PubChem BioAssay by National Center for Advancing Translational Sciences (NCATS).
# Shown are actives, neighbours in structure and some others; about 3% of the full set was active somewhere.
# TSG101-PTAP inh: qHTS Assay for Iinhibitors of HIV-1 Budding by Blocking the Interaction of PTAP/TSG101; Potency, µM (titrated, usually from 115 µM), for inactives: at the highest dose activity change, negative = inhibition, hits mostly inhibitors; Fluorescence polarization, FITC-PTAP peptide / Tsg101 binding; 340,000 tested, under 10 active; Tumor susceptibility gene 101 protein (Homo sapiens), Q99816; AID 493005, 2010; active = well fitted inhibition curve with a large enough effect in the main read-out, with a control signal flat, not every such curve was filed as active; inconclusive = small, poorly fitted or top-dose-only effect, or effect the other way, or a change in a side signal; inactive = no such curve, though single readings can be large or run the other way; note: % of control where 0% means no effect
#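 FP read-out: FITC-PTAP peptide, 50 nM final, binding Tsg101 binding domain, 10 uM final; 20 min, r.t.; 10 mM HEPES pH 7.5, 0.15 M NaCl, 0.01% Tween 20, 3 mM EDTA, 0.1 mM TCEP.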
# GCN5L2 inh: qHTS Assay for Inhibitors of GCN5L2. Histone acetyltransferase KAT2A (Homo sapiens), Q92830. Potency, µM (titrated, usually from 58.9 µM), without a hit: top-dose activity change, negative = inhibition, usual class: inhibitors. GCN5L2 HAT assay, ThioGlo1 CoA-SH fluorescence. hit rate 0.21% among 390,000; note: % is set by controls: 0 for no effect and ±100 for the full control effect
#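 qHTS, 1536-well. 20nM enzyme, pH 7.5 HEPES/EDTA/Tween-20 buffer; 15 min compound preinc., RT. Start: 75uM H3(1-25), 70uM AcCoA, 50uM ThioGlo1. Read Ex340/Em540 at t=0 (autofluorescence flag) and t=20 min.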
# USP1-UAF1 inh: Inhibitors of USP1/UAF1: Primary Screen. Ubiquitin carboxyl-terminal hydrolase 1 (Homo sapiens), O94782. recombinant USP1/UAF1, Ub-Rhodamine cleavage fluorescence. Potency, µM (doses to about 57.1 µM), inactives show at the highest dose activity change, negative = inhibition, most hits filed as inhibitors. hit rate 0.23% among 390,000. AID 743255, 2014; note: % is set by controls: 0 for no effect and ±100 for the full control effect; nearly all actives have a fitted effect of over 60% in size
#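 Step one: compound is pinned into 1nM USP1/UAF1 in HEPES pH 7.8 buffer with TCEP. Step two: 15 min room-temperature incubation. Step three: Ub-Rho (150nM final) starts cleavage, tracked by fluorescence over six one-minute reads.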
# VDR inhibitor: Inhibitors of the vitamin D receptor (VDR): qHTS | Potency, µM, for the others: max response, negative = inhibition, hits mostly inhibitors | Vitamin D3 receptor (Homo sapiens), P11473 | VDR-SRC2-3 peptide fluorescence polarization, 2 h | AID 504847, 2011 | hit rate 0.93% among 400,000; note: % is set by controls: 0 for no effect and ±100 for the full control effect
#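 Fluorescence polarization assay measuring small-molecule disruption of VDR binding to the coregulator peptide SRC2-3. Compounds were pin-transferred (23 nl) into the reagent mix and incubated 2 h at room temperature before reading.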
# PLK1 PBD block: qHTS for Inhibitors of PLK1-PDB (polo-like kinase 1 - polo-box domain): Primary Screen; AID 720504, 2013; Potency, µM, inactives show max response, negative = inhibition, hits mostly inhibitors; hit rate 2.8% among 360,000; Plk1 PBD binding of FITC phosphopeptide, fluorescence polarization; Serine/threonine-protein kinase PLK1 (Homo sapiens), P53350; note: series mostly up to about 57 µM; % is set by controls: 0 for no effect and ±100 for the full control effect; nearly all actives have a fitted effect of over 65% in size
# Target sequence (P53350 whole entry, looked up, the tested form may be a part): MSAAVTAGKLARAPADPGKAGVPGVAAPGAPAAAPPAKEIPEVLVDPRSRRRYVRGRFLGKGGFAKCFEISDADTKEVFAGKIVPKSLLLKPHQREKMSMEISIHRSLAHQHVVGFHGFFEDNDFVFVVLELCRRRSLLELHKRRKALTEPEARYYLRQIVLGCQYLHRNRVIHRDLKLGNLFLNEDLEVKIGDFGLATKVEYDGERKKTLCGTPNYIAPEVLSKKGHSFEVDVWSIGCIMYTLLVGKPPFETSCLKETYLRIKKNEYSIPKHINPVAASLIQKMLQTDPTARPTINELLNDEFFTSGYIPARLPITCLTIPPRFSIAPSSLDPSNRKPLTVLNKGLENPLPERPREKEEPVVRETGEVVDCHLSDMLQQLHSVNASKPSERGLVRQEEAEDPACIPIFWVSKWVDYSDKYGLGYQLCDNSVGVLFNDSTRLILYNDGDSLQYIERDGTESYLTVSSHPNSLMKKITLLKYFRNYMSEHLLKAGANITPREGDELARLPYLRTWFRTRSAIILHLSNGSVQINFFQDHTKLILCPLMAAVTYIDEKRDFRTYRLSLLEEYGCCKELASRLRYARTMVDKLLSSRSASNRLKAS
# An asterisk follows results filed as active; ? = inconclusive; / = no result shown; ! = a repeat was not active. Unless noted, calls come from the whole dose curve; as a rule, active = well fitted curve in the direction sought with a large enough effect; inconclusive = small, poorly fitted or top-dose-only effect, or another doubt; inactive = no such curve, though single readings can be large; an effect the other way counts as inactive or inconclusive. Potency is the fitted concentration of half-maximal effect.
SMILES,TSG101-PTAP inh,GCN5L2 inh,USP1-UAF1 inh,VDR inhibitor,PLK1 PBD block
CCOC(=O)c1c(/N=C/N(C)C)sc(/C=N/Nc2ccccc2)c1-c1ccc(Cl)cc1,1.7%,-3.6%,-16.4%,?,29.9µM*
CCC(C(=O)O)N1C(=O)/C(=C/C(C)=C/c2ccccc2)SC1=S (stereo unspecified),-4.8%,?,-11.7%,?,23.8µM*
Cc1oc(-c2ccc(Cl)cc2)nc1Cn1c(=O)cc(C)c2c(C)nn(-c3ccccc3)c21,/,12.1%,-21.8%,15.9%,/
CC1(C)C(O)C=C[C@@]2(C)C1CC(=O)O[C@@]1(C)C3=CC(=O)OC(c4ccoc4)[C@]3(C)CCC21 (stereo partly specified),/,-5.8%,/,44.7µM*,/
C=CCN(c1ccc(C(=O)Nc2ccc(NC(C)=O)cc2)cc1)S(C)(=O)=O,-7.0%,-6.6%,-12.8%,35.5µM*,21.2µM*
COc1cccc([C@@H]2Oc3ccc(Br)cc3C(=O)[C@H]2OC(=O)NS(=O)(=O)c2ccc(C)cc2)c1,/,/,/,-11.2%,/
CCc1c(C)[nH]c2ccc(OC)cc2c1=S,-4.6%,0.0%,-13.3%,2.1%,13.4µM*
CCn1c(=S)[nH]c2cc(S(=O)(=O)N3CCCCC3)ccc21,-10.4%,-16.4%,?,5.5%,26.7µM*
Brc1nc(Br)n(Cc2ccccc2)n1,-1.0%,25.1%,-9.0%,3.7%,-8.0%
COC(=O)c1sccc1NC(=O)c1cc(-c2ccc(C)cc2)nc2ccccc12,-3.7%,0.8%,-18.1%,4.4%,-0.8%
CC(=O)N1CCc2cc(S(=O)(=O)CCC(=O)Nc3ccc(C)cc3Br)ccc21,/,3.3%,-25.4%,-28.9%,/
N#C/C(=C/c1cccn1-c1cccc(C(=O)O)c1)c1ccc(Cl)cc1,-3.1%,-9.4%,-16.1%,?,29.9µM*
CC(=O)Nc1ccc(NC(=O)C2CCC(N3C(=O)C4C5C=CC(C6CC56)C4C3=O)CC2)cc1 (stereo unspecified),-0.2%,-7.3%,-19.5%,20µM*,4.9%
O=C1CC(=O)CC(c2ccccc2)C1,-5.7%,-6.9%,-10.8%,?,-3.1%
CCN(CC)S(=O)(=O)c1cccc(C(=O)N/N=C/c2ccc(O)c(O)c2O)c1,-1.0%,-23.9%,-8.9%,-12.7%,8.44µM*
CCCOc1ccc(C(=O)CCN2CCN(C(=O)OCC)CC2)cc1,2.0%,-6.5%,-17.1%,44.7µM*,15µM*
COc1ccc(C(=O)Nc2ccccc2C(=O)N2CCCCCC2)cc1OC,-1.0%,-3.1%,-19.7%,-1.3%,-7.8%
Cc1sc(N)c(C(=O)c2ccccc2)c1C,0.8%,-3.0%,-9.0%,?,3.77µM*
O=C1CSc2ccccc2N1,-0.8%,/,?,9.4%,-4.1%
COc1ccccc1NS(=O)(=O)c1cc(NC(=O)C2CCCC2)ccc1N1CCOCC1,-1.4%,-3.4%,-13.7%,?,15µM*
S=C(Nc1ccc(Cl)cc1Cl)Nn1cnnc1,-6.3%,-18.2%,-18.9%,?,6.7µM*
COc1ccc(C(=O)CCN2CCN(c3ccc(OC)cc3)CC2)cc1,-0.2%,0.7%,-17.0%,?,-24.5%
O=C(Nc1nc2c(s1)CN(Cc1ccccc1)CC2)c1c(F)cccc1F,3.5%,-2.7%,-19.5%,11.7%,21.2µM*
Cc1ccc(NC(=O)c2cnc(SCC(=O)N3CCCc4ccccc43)n(C)c2=O)cc1C,/,-1.0%,-15.0%,0.5%,/
O=C(NCc1cccc(Cl)c1)c1cccn1-c1nnc(N2CCCC2)s1,/,1.2%,?,1.9%,/
SMILES,TSG101-PTAP inh,GCN5L2 inh,USP1-UAF1 inh,VDR inhibitor,PLK1 PBD block
COCCOCCn1c(/C=C/c2ccccc2)nc2ccccc21,-0.5%,-17.0%,?,?,18.9µM*
Cc1cccc(NC(=O)CN2c3ccccc3S(=O)(=O)c3ccccc32)c1C,/,-12.5%,2.7%,-0.5%,/
COc1ccc(C(=O)Nc2ccccc2C(=O)NC(C)C)cc1OC,-0.5%,19.0%,1.7%,?,26.7µM*
O=[N+]([O-])c1ccc(N/N=C/c2cccc(O)c2O)cc1,3.7%,-19.8%,-19.4%,?,26.7µM*
CCC(C)C(=O)Nc1cc(OC)c(OC)cc1C(=O)O (stereo unspecified),-1.2%,0.7%,-12.2%,12.4%,-0.4%
COC(=O)COc1ccc(-c2nccc(-c3ccc(Br)cc3)n2)cc1,0.7%,1.1%,-15.7%,28.2µM*,9.47µM*
O=C(NC(=S)Nc1cccc2c(O)cccc12)c1ccco1,-4.8%,-3.4%,?,-22.6%,23.8µM*
O=C1C(=O)c2c(ccc3ccccc23)-c2ccccc21,-3.2%,/,3.98µM*,?,-20.8%
CCCCCCCCOC(=O)C[N+](C)(C)C/C=C(/C)Cl,-1.0%,-3.9%,-9.9%,-1.1%,3.9%
CSc1cccc(NC(=O)C2CCCN(S(C)(=O)=O)C2)c1 (stereo unspecified),/,/,-14.4%,/,-8.6%
CCCCn1c(NC(=O)c2ccccc2Cl)c(C#N)c2nc3ccccc3nc21,-14.4%,-11.3%,14.1µM*,44.7µM*,26.7µM*
CCC(=O)Nc1ccccc1-c1nc2ccccc2n(CC(=O)c2ccc(Cl)cc2)c1=O,/,?,-1.9%,-3.9%,/
C/C(CC(=O)NC(C)(C)C)=N\NC(=O)c1ccccc1N,-4.2%,-2.6%,0.3%,-17.1%,23.8µM*
Cc1ccc(OCC(=O)Nc2nnc(SCc3cc(=O)c4ccccc4[nH]3)s2)cc1C,/,-3.2%,-17.3%,10.2%,/
COc1ccc(CNC(=S)Nc2cc(C)ccc2C)cc1,-5.7%,-5.9%,-1.8%,22.2%,?
CC1(C)CC(=O)C(C(=O)C2CCN(S(=O)(=O)c3ccccc3)CC2)C(=O)C1,-1.5%,-6.0%,5.8%,6.4%,-5.0%
COc1ccc(NC2CCCN(C(=O)CSc3ccccn3)C2)cc1OC (stereo unspecified),-10.3%,-11.1%,?,-10.8%,23.8µM*
O=C(Cn1cc(SCc2ccc(F)cc2)c2ccccc21)N1CCCC1,/,-13.7%,-20.0%,8.2%,/
O=C(NCc1ccccc1)C1CCN(S(=O)(=O)Cc2ccccc2)CC1,/,-4.9%,-25.6%,22.5%,/
N=C1S/C(=C\c2ccccc2F)C(=O)N1c1ccc(F)cc1,-8.0%,-3.8%,-22.7%,1.6%,-23.9%
O=C1NC(=O)/C(=C\c2ccccc2OCc2ccc([N+](=O)[O-])cc2)N1,-6.9%,-9.2%,-22.0%,-20.6%,23.8µM*
COC(=O)c1c(NC(=O)/C=C/C(=O)O)sc(C)c1-c1ccc(C)cc1,-1.3%,-0.1%,-23.2%,?,-19.1%
Cc1cccc(C(=O)Nc2ccc(S(=O)(=O)N3CCC(c4nc5ccccc5s4)CC3)cc2)c1,/,-0.5%,-19.4%,5.0%,/
COc1ccc(-c2nnn(CC(=O)N(CC(=O)NC3CCCC3)c3ccccc3)n2)cc1OC,1.5%,4.1%,8.0%,79.4µM*,3.77µM*
Cc1cccc(-c2c(NC(=O)c3ccco3)oc3c(C)cccc3c2=O)c1,-3.1%,-6.2%,-15.0%,-12.8%,-22.2%
